One assay has as its target EMILIN2. Description: pooled miR-30 sensor sort-seq; sequence = guide strand. Conditions: shRNA.
With TAGGTCTGAAGTTCACTCGATA, the sensor-assay potency score (higher = more potent) is -0.326.
Still for that read-out and setting: for TTTAATTCCATCATGACCCGTT the value was 0.891; for TAGAGTTTTTACAACTATCTAT, -0.151.
With TTGAACTTTGTCCTTCAGGTGG, the sensor-assay potency score (higher = more potent) is -0.378.
The same measure, in the same setting: in the case of TTCTCCGTCACATTGATCCTTG it was -0.623; in that of TATTCCAGGAACTCTCTCCTGT, 0.252.

In the next assay the target is EMP1. Described as above. The note with it: shRNA.
Turning to ATAATAACAGTAGCGATGTGGA, the sensor-assay potency score (higher = more potent) is -0.819.
In turn, ATAGCATAATAACAGTAGCGAT yielded a sensor-assay potency score (higher = more potent) of -1.69.
Same read-out and setting: in the case of TACCGTATTGGAAACCAACCAG it was -0.163; in that of TGATGCATCTACCGTATTGGAA, -0.931; in that of TAGCATAATAACAGTAGCGATG, -1.5.
Same read-out and setting: for AATGGTGCTAACAAATAGCATA the value was -1.39; for TAGCCGTGGTGATACTGCGTTC, -1.37.
The sequence TAGTGTAGATGGACACCCCCAC displayed a sensor-assay potency score (higher = more potent) of -0.261.
On the same count and under the same terms, for TTCGCATAATGACTAGTGTAGA the value was -1.4; for TTTTTCCAAAGACCTACTGATG, -1.45.
AATAGCATAATAACAGTAGCGA gave a sensor-assay potency score (higher = more potent) of 0.0884.
Still for that read-out and setting: in the case of ATCTACCGTATTGGAAACCAAC it was -1.95; in that of TCACTGGCATATGACAGGCTGT, -1.18.
The same measure, in the same setting: in the case of TATTGGAAACCAACCAGACATT it was -1.22.
On the same count and under the same terms, in the case of ATTCGCATAATGACTAGTGTAG it was -0.191; in that of TACTGATGCATCTACCGTATTG, -1.81; in that of ACCGTATTGGAAACCAACCAGA, -1.97.
TTCACTGGCATATGACAGGCTG came in with a sensor-assay potency score (higher = more potent) of -0.108.
The same measure, in the same setting: in the case of TTGGAAACCAACCAGACATTGG it was -0.971.
Still for that read-out and setting: for ATAATGACTAGTGTAGATGGAC the value was -0.252; for TACAGTTTTTCCAAAGACCTAC, -0.739; for TTGAGGGCATCTTCACTGGCAT, -0.461.
The same measure, in the same setting: in the case of ATAGCCGTGGTGATACTGCGTT it was -0.125.

Another assay has as its target ENAM. The description is as above. Conditions: shRNA.
Take TAGTCTTGTAGAGCTAGTGGAT: the sensor-assay potency score (higher = more potent) was -0.371.
Take TTGAGCTTCCTCTTCGGGCTGA: the sensor-assay potency score (higher = more potent) amounted to 1.2.
The same measure, in the same setting: in the case of TAGAGCTAGTGGATTGTCCTTG it was 0.779; in that of TGAAATACCACTGTCTTCCTGA, 0.779; in that of TTGAACTTGTTGATTTCTGTAA, 0.247.
TTATTTGTTCTTTTGGACCCAG had a sensor-assay potency score (higher = more potent) of 0.0187.
As to TTCTTTATAGAACATGGTGTGT, the sensor-assay potency score (higher = more potent) is -0.573.
TACTGTTGAGAGTTTCTCCAGG: the sensor-assay potency score (higher = more potent) was determined as 0.393.
In turn, TAAATTGTTCCTCAGTAGCTAA showed a sensor-assay potency score (higher = more potent) of -0.863.
In the case of TATAATTTGATTTATTAACTTC, the sensor-assay potency score (higher = more potent) was -0.315.
On the same count and under the same terms, in the case of TTTAGGAGGATCTTCTTCTTTG it was -0.209.
Note: reference of the scale not given here.
